Assay results from ChEMBL document CHEMBL3433997, “St. Jude Leishmania screening dataset” (2016).

target: Solute carrier family 2, facilitated glucose transporter member 1 (Homo sapiens) (UniProt P11166); assay: ST_JUDE_LEISH: Cytotoxicity at 2uM final concentration against transgenic Leishmania Mexicana promastigotes LmGLUT1 that are glucose transport deficient and complemented with the human glucose transporter GLUT1. Activity is measured by DNA content using SYBR green in vitro; type: functional
Sequence (P11166 whole entry): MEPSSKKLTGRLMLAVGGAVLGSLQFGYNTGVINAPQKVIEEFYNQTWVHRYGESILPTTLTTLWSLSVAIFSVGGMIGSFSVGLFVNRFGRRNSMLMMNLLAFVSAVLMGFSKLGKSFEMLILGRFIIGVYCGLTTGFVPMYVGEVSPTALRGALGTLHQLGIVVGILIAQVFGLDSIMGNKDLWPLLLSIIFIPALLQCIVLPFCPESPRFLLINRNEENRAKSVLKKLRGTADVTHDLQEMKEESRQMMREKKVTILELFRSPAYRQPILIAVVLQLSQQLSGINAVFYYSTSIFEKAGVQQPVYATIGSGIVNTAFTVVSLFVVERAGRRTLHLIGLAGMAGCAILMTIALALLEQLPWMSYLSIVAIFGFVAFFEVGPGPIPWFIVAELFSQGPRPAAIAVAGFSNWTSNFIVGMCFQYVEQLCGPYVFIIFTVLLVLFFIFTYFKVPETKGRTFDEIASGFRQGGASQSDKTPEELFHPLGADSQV

Point of comparison: `CC(C)NCc1ccc(-c2cccc(CN3CCC(c4ccccc4)CC3)c2)c(C(=O)NCC2CCCCC2)c1`, inhibition 7.97%. Against it:
- N#Cc1ccc2c(c1)CN(CCC1CCC(NC(=O)c3cc4cnccc4[nH]3)CC1)CC2 (stereo not given) — lower, 5.36%
- CN(C)S(=O)(=O)c1ccc(N2CCN(CCC3(c4cccc(F)c4)CCN(C(=O)C(C)(C)C)CC3)CC2)c2nonc12 — higher, 9.09%
- CC(=O)Nc1ccc(OCCCCN(Cc2ccccc2C(F)(F)F)c2ccc(C#N)c(C(F)(F)F)c2)c(Cl)c1 — lower, 4.39%
- CC(=O)Nc1ncc(C(=O)Nc2cccc(-c3ccc(-c4nc5cccc(C)c5[nH]4)cc3)c2)s1 — lower, 0.14%
- N#Cc1ccc(NC(=O)c2ccc(C(=O)NCCCCN3CCC(c4ccc5c(c4OCCOC4CCCCO4)CCCC5)CC3)cc2)cc1 (stereo not given) — lower, 0.68%
- CN1CCCN(Cc2cccc(-c3cccc(NC(=O)c4ccc(Cl)cc4)c3)c2)CC1 — lower, 5.97%
- CN1CCC(COc2ccc(CN3CCC(NC(=O)c4cccc(Cl)c4)CC3)cc2)CC1 — lower, 2.48%
- CCOc1cc(C(=O)Nc2ccccc2N2CCN(S(C)(=O)=O)CC2)cc(OCC)c1OCC — lower, 3.72%
- N=C1N=C(N)NC2(CCCCC2)N1OCCCOc1cccc2ccccc12 — higher, 54.1%
- Cc1c[nH]c(-c2cccc(C(=O)NC3CCC(CCN4CCc5ccc(C#N)cc5CC4)CC3)c2)n1 (stereo not given) — lower, 2.16%
- CCOC(=O)c1nc(-c2ccccc2)[nH]c1NC(=S)NC1CCCCC1 — lower, -0.61%
- COCCN(C)c1ccc(C(=O)Nc2ccccc2)cc1NS(=O)(=O)Cc1ccccc1 — higher, 10.2%
- CC(C)(C)c1ccccc1SC1=C(O)CC2(CCNCC2)OC1=O — lower, 0.78%
- COc1cccc2c(N/N=C/c3cccc([N+](=O)[O-])c3)ccnc12 — higher, 13.4%
- Cn1cc(CCNc2ccnc(NCCc3coc4ccccc34)n2)c2ccccc21 — higher, 8.67%
- Oc1ccc(Nc2nc(NCC3CCCO3)c3ccccc3n2)cc1 (stereo not given) — lower, 7.56%
- O=C(Nc1ccc(S(=O)(=O)N2CCOCC2)cc1)c1cc(-c2cc(Cl)ccc2O)n[nH]1 — lower, 0.98%
- C=C1C(C(=O)OCC)=CN(CC)c2cc(O[C@H]3CCN(C(=O)OC(C)(C)C)C3)ccc21 — lower, 2.71%
- FC(F)(F)c1ccc2[nH]c(-c3cccc(-c4cccc(CNCC5CCCO5)c4)c3)nc2c1 (stereo not given) — lower, 4.7%
- COc1ccc(Cn2c(Nc3cccc(C(F)(F)F)c3)nc3cc(C(=O)NCCN4CCCC4)cnc32)cc1Cl — higher, 13.2%
- COc1ccc(-c2ccc(NC(=O)c3cccc(Cl)c3)cc2)cc1CNC(C)C — lower, 4.75%
- OC(CNCc1ccccc1OCc1ccccc1)c1cc(Br)cs1 (stereo not given) — lower, 3.96%
- O=c1cc(NCCCNCc2sc(Br)nc2Br)[nH]c2ccccc12 — lower, 3.62%
- Cc1ccc(C(=O)NCC2CCN(c3ccc(C(F)(F)F)cc3NC(=O)c3ccco3)CC2)cn1 — lower, 2.76%
- COc1ccccc1CCNc1nc(C)cc(N[C@@H](Cc2ccccc2)C(=O)NCc2cccc(F)c2)n1 — lower, 5.91%
- NS(=O)(=O)c1cccc(Nc2nc(N[C@@H]3CCNC3)nc3cc[nH]c(=O)c23)c1 — lower, 4.84%
- N#Cc1ccc(Cn2ccc3c4c(N)nc(N)nc4ccc32)cc1 — higher, 82.6%
- Fc1ccc2[nH]c(-c3cccc(-c4ccc(CNCCN5CCNCC5)cc4)c3)nc2c1 — lower, -0.21%
- COc1ccc(CN(C)C(=O)CCNS(=O)(=O)c2ccc3c(c2)OCCCO3)cc1F — lower, 5.25%
- O=S(=O)(c1cccc(Cl)c1F)N(CCC(O)(C(F)(F)F)C(F)(F)F)Cc1cccc(O)c1 — lower, 5.8%
- CCCn1c(O)nnc1SCC(=O)Nc1cc(Cl)ccc1Cl — lower, -1.37%
- CN(Cc1ccc(-c2ccc(C(F)(F)F)cc2)cc1)C(=O)Cn1c(CCc2cccc(F)c2F)cc(=O)c2ccc(OCC3CCCN3C)cc21 (stereo not given) — lower, 3.87%
- Cc1nc2ccccc2c(O)c1-c1ccc(Cl)cc1 — lower, 1.42%
- Cc1c(C)n(Cc2ccccc2)c2ncnc(OC3CCN(CC(=O)NCC4CC4)CC3)c12 — lower, 1.84%
- COc1ccc2nccc([C@@H](O)CN3CCC(NCc4ccc5c(c4)NC(=O)CS5)CC3)c2c1 — lower, 1.65%
- COc1ccccc1-c1ccc2nnc(SCC(=O)Nc3ccc4c(c3)OCCO4)n2n1 — lower, 4.56%
- O=C(N[C@@H](CC1CCCCC1)C(=O)NCc1cccc(C(F)(F)F)c1)c1ccc(O)c(-c2ccc(Cl)c(Cl)c2)c1 — lower, 1.91%
- CN(C)c1ccc(-c2csc(C(=O)NCC3CCN(Cc4cccc(C(F)(F)F)c4)C3)c2)cc1 (stereo not given) — lower, 7.22%
- O=C(N[C@@H](CC1CCCCC1)C(=O)NCCN1CCCCC1)c1ccc(O)c(-c2ccc(Cl)c(Cl)c2)c1 — lower, 0.75%
